Assay outcomes from PubChem BioAssay.
An excerpt weighted towards active compounds, which were near 2.8% of everything screened.
IDE act: human IDE activators in live cells, primary screen, fluorescence polarization, HEK cells, FAbeta-B substrate; Insulin-degrading enzyme (Homo sapiens), P14735; FAbeta-B cleavage; 0% vehicle, 100% cell-free pure enzyme wells; activation, % at 5.96 µM; 340,000 tested, 0.073% active; AID 493087, 2011;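 active = activation above the mean of all tested compounds plus 3 SD, set per screening campaign, cut at about 17% in these data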
SKKanGAS inh: S. pyogenes SKKanGAS growth inhibitors in kanamycin, primary screen, streptokinase expression inhibitor project, SKKanGAS strain, BacTiter-Glo luminescence. 6 h. inhibition, % at 7.5 µM. 300,000 tested, 1.3% active. AID 1662, 2009;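 active = mean replicate score, as percent of positive control median, at least 50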;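 also: strain carries kanamycin resistance gene driven by streptokinase promoter and grows in 40 µg/ml kanamycin; loss of luminescence reflects streptokinase promoter inhibition or plain growth inhibition; 0% = median of DMSO wells and 100% = positive control at its reference dose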
PP1 counter: PP1-alpha phosphatase inhibitors, primary screen, counter-screen for PP5 inhibitor project, biochemical, fluorescence, OMFP substrate, single point; inhibition, % at 6.7 µM; 320,000 tested, 0.9% active; purified PP1alpha; Serine/threonine-protein phosphatase PP1-alpha catalytic subunit (Homo sapiens), P62136;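 active = inhibition above the mean inhibition of all tested compounds plus 3 SD, computed separately for each screening campaign, cut at about 15% in these data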
IDE cell inh: human IDE inhibitors in live cells, primary screen, fluorescence polarization, HEK cells, FAbetaB substrate. FAbetaB cleavage. inhibition, % at 5.59 µM. 320,000 tested, 0.41% active. Insulin-degrading enzyme (Homo sapiens), P14735;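 active = percent inhibition above the average of all tested compounds plus 3 SD, set per screening campaign, cut at about 16% in these data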;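 also: IDE supplied by intact live HEK cells; FP after avidin binding of uncleaved biotin substrate so inhibition keeps polarization high; 0% = DMSO wells and 100% = 60 µM reference IDE inhibitor Ii1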
Granule exo inh: LAMP-1 surface exposure blockers, TALL-104 cells – cell-based, flow cytometry, MLPCN library, primary screen. TALL-104 LAMP-1 surface exposure; cells stimulated with thapsigargin and PMA. inhibition, % at 10 µM. 360,000 tested, 0.66% active. AID 651702, 2012;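 active = inhibition above about 55%, limit read from the data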
PP5 inh: PP5 phosphatase inhibitors, primary screen, biochemical, fluorescence; purified PP5c, OMFP substrate fluorescence; Serine/threonine-protein phosphatase 5 (Homo sapiens), P53041; inhibition, % at 6.7 µM; AID 1987, 2009; 320,000 tested, 0.18% active;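 active = inhibition above the campaign's mean inhibition across all tested compounds plus 3 SD, cut at about 9.5% in these data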;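 also: 0% = DMSO only and 100% = 100 µM cantharidin control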
Target sequence (P53041 whole entry, looked up): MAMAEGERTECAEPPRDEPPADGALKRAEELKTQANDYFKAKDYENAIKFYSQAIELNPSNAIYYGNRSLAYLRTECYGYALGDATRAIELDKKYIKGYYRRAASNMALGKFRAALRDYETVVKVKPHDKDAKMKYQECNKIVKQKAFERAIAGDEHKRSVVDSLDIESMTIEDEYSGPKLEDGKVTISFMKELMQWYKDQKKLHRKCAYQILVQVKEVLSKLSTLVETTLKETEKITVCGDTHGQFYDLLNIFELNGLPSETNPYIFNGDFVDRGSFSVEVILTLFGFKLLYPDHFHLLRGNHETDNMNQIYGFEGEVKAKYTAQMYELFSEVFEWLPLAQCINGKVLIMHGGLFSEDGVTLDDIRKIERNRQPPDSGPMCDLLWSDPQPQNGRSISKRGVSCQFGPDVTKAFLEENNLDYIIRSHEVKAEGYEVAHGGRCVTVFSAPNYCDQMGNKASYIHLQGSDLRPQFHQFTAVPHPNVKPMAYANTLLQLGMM
PP1 inh confirm: PP1 phosphatase inhibitors, confirmation, biochemical, fluorescence, OMFP substrate, triplicate | shares compounds with PP1 counter | purified PP1alpha | inhibition, % at 6.7 µM | 1,900 tested, 52% active;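 active = mean PP1 inhibition above a set limit taken from the earlier primary screen, cut at about 15% in these data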
PP5 inh counter: PP5 phosphatase inhibition by PP1 hits, confirmation, counter-screen for PP1 inhibitor project, biochemical, fluorescence, triplicate; shares compounds with PP1 counter; AID 2360, 2010; 1,900 tested, 4% active; inhibition, % at 6.7 µM; purified PP5c, OMFP fluorescence;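 active = mean PP5 inhibition over triplicate wells above about 9.5% taken from the earlier PP1 screen, limit read from the data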
An asterisk follows results filed as active.

How did Cc1cccc(NC(=O)CN2C(=O)N/C(=C/c3cc(C)n(-c4ccncc4)c3C)C2=O)c1 do in these assays?
IDE act: 1; SKKanGAS inh: -2; PP1 counter: 19*; IDE cell inh: -2; Granule exo inh: -1; PP5 inh: 0; PP1 inh confirm: 14; PP5 inh counter: -2

What do the screens show for `C=CCc1cccc(/C=N/NC(=O)CCCNc2ccc(C)cc2)c1O`?
IDE act: 7; SKKanGAS inh: 16; PP1 counter: 4; IDE cell inh: -12; Granule exo inh: -6; PP5 inh: 3

What do the screens show for `CCCCOC(=O)c1ccc(NC(=O)c2ccccc2OC)cc1`?
IDE act: 0; SKKanGAS inh: 1; PP1 counter: 64*; IDE cell inh: 14; Granule exo inh: 2; PP5 inh: 7; PP1 inh confirm: 1; PP5 inh counter: 2

Results for COC(=O)c1ccc(OCCN2CCCCCC2)cc1 ?
IDE act: 0; SKKanGAS inh: -3; PP1 counter: -2; IDE cell inh: 3; Granule exo inh: -1; PP5 inh: 2

What do the screens show for `C=CC[C@H](CC(=O)N(CCO)Cc1ccccc1)C(=O)N[C@@H](C)COC(=O)[C@H](CC=C)CC(=O)OC(C)(C)C`?
IDE act: 7; IDE cell inh: 1; Granule exo inh: 1

What do the screens show for `COCCn1c(=NC(=O)c2cccs2)sc2cc(NC(C)=O)ccc21`?
IDE act: 0; SKKanGAS inh: 3; PP1 counter: 19*; IDE cell inh: -2; Granule exo inh: 0; PP5 inh: -2; PP1 inh confirm: -1; PP5 inh counter: -3

What do the screens show for `N=C1S/C(=C\c2ccco2)C(=O)N1c1ccc2c(c1)OCO2`?
IDE act: 8; SKKanGAS inh: 2; PP1 counter: 13; IDE cell inh: 2; Granule exo inh: -3; PP5 inh: 1

How did O=C(CSCc1cc(=O)n2ccsc2n1)Nc1ccc(F)cc1 do in these assays?
IDE act: 3; SKKanGAS inh: 5; PP1 counter: -2; IDE cell inh: 4; Granule exo inh: -7; PP5 inh: 1

What do the screens show for `Cc1ccc(NS(=O)(=O)c2ccc(-c3coc(C)n3)cc2)c(Cl)c1`?
Granule exo inh: 4

How did Cc1nnc(-c2ccc(N3CCOCC3)c([N+](=O)[O-])c2)o1 do in these assays?
IDE act: 3; PP1 counter: -4; IDE cell inh: 0; Granule exo inh: -6; PP5 inh: 3

How did COc1ccc(OC)c(NC(=O)C2(C)CCN2C(=O)C(C)(C)c2ccccc2)c1 (stereo not given) do in these assays?
Granule exo inh: -23

What do the screens show for `Cc1ccc(NC(=O)CSc2nc(NS(=O)(=O)c3ccccc3)cc(=O)[nH]2)cc1`?
IDE act: 0; SKKanGAS inh: 2; PP1 counter: 22*; IDE cell inh: 0; Granule exo inh: 2; PP5 inh: 4; PP1 inh confirm: -1; PP5 inh counter: -6

Results for O=C(N/N=C/c1ccc(F)cc1)c1cc(-c2ccco2)nc2ccccc12 ?
IDE act: 3; SKKanGAS inh: 2; PP1 counter: 19*; IDE cell inh: -5; Granule exo inh: 0; PP5 inh: 0; PP1 inh confirm: 13; PP5 inh counter: 2

What do the screens show for `CC(C)(C)CC(C)(C)c1ccc(OCCOCC[N+](C)(C)Cc2ccccc2)cc1`?
IDE act: 6; PP1 counter: 21*; IDE cell inh: 0; Granule exo inh: 7; PP5 inh: 2; PP1 inh confirm: 0; PP5 inh counter: 3

Results for COC(=O)c1sc(N2C(=O)C(O)=C(C(=O)c3ccc(C)o3)C2c2ccc([N+](=O)[O-])cc2)nc1C (stereo not given) ?
IDE act: 2; SKKanGAS inh: 63*; PP1 counter: 43*; IDE cell inh: 4; Granule exo inh: -1; PP5 inh: 1; PP1 inh confirm: 29*; PP5 inh counter: -1

How did O=C(N/N=C/c1ccncc1)c1cccc(NC(=O)c2ccc(Cl)cc2)c1 do in these assays?
IDE act: 0; SKKanGAS inh: 4; PP1 counter: 31*; IDE cell inh: 0; Granule exo inh: -3; PP5 inh: 1; PP1 inh confirm: 12; PP5 inh counter: -1

What do the screens show for `Oc1c(C(Nc2cccc(C(F)(F)F)c2)c2ccncc2)ccc2cccnc12` (stereo not given)?
IDE act: 2; SKKanGAS inh: 60*; PP1 counter: 18*; IDE cell inh: 5; Granule exo inh: 2; PP5 inh: 4; PP1 inh confirm: 14; PP5 inh counter: -3

Results for Cc1ccc(S(=O)(=O)N(C)c2ccc3ccccc3c2)cc1 ?
IDE act: 1; SKKanGAS inh: -5; PP1 counter: -3; IDE cell inh: 0; Granule exo inh: 17; PP5 inh: 1

Results for CCOC(=O)N(C)c1c(CC)nc2c(OCc3ccc(S(C)(=O)=O)cc3)cccn12 ?
Granule exo inh: 5

Results for CCC(=O)N/C(N)=N/c1nc(C)c2cc(C)c(C)cc2n1 ?
SKKanGAS inh: 5; PP1 counter: 2; IDE cell inh: 0; Granule exo inh: -8; PP5 inh: -2

How did Cc1ccccc1Nc1nnc(SCC(=O)NC(=O)NCc2ccco2)s1 do in these assays?
IDE act: 5; SKKanGAS inh: -8; PP1 counter: 26*; IDE cell inh: -3; Granule exo inh: 1; PP5 inh: 1; PP1 inh confirm: 7; PP5 inh counter: -3

Results for CN(c1ccccc1)c1ccc(/C=C(\CCC(=O)O)c2nc3ccccc3s2)cc1[N+](=O)[O-] ?
IDE act: 0; SKKanGAS inh: -9; PP1 counter: 26*; IDE cell inh: 2; Granule exo inh: 0; PP5 inh: 7; PP1 inh confirm: 15; PP5 inh counter: -3

Results for CCOC(=O)c1nnc(-c2ccccc2)nc1NCc1ccc(Cl)cc1 ?
IDE act: 3; SKKanGAS inh: 42; PP1 counter: 1; IDE cell inh: -3; Granule exo inh: 6; PP5 inh: 0
